The values below come from PubChem BioAssay (EPA / NIEHS).

The structures appear in SMILES notation. Inconclusive results are not listed. Activity calls are given as the source filed them. The calls were made as follows, unless noted: active = hit-call score of the fitted dose curve at least 0.9, where 1 is the maximum; inconclusive = response in the unintended direction; inactive = score below 0.9.

Experiment [1] is described as follows: ATG_NF_kB_CIS: Attagene CIS-FACTORIAL HepG2 Assay for human Nuclear Factor Kappa B (NF-kB) (AID 2282991; active = hit-call score of the fitted dose curve at least 0.9, where 1 is the maximum; inactive = score below 0.9). The conditions noted are these: HepG2 Attagene cis-factorial NF-kB reporter mRNA; actives raise or lower the signal. In a few lines:
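After 24 h compound incubation, transfected HepG2 cells yield total RNA; reporter cDNA is PCR-amplified, end-labelled with 6-FAM, HpaI-digested and analysed on a genetic analyser. Endogenous factor activity, DMSO-referenced bidirectional fit.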

Experiment [2] can be described thus: ATG_NRF2_ARE_CIS: Attagene CIS-FACTORIAL HepG2 Assay for human Nuclear Factor Erythroid 2 Related Factor 2 (NFR2) response to Antioxidant Response Elements (ARE) (AID 2282992; active = hit-call score of the fitted dose curve at least 0.9, where 1 is the maximum; inactive = score below 0.9). The conditions noted are these: HepG2 Attagene ARE/NRF2 reporter, transcription factor activity; actives raise or lower the signal. The procedure, abridged: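 Endogenous transcription factor activity read out as reporter transcript levels (RT-PCR plus capillary electrophoresis, fluorescence) in transiently transfected HepG2 cells. Measured at 24 h after dosing; gain or loss of signal fitted versus DMSO.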

Experiment [3] in a line: ATG_Oct_MLP_CIS: Attagene CIS-FACTORIAL HepG2 Assay for human Octamer-Binding Transcription Factor (Oct) (AID 2282993; active = hit-call score of the fitted dose curve at least 0.9, where 1 is the maximum; inactive = score below 0.9). The conditions noted are these: HepG2 Attagene cis-factorial Oct reporter, mRNA; actives raise or lower the signal. In a few lines: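 Readout is reporter transcript level from RT-PCR with fluorescent primer extension and capillary electrophoresis, fitted in both directions against DMSO. Transfected HepG2 reporter units report endogenous factor activity after 24 h dosing.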

Experiment [4] has as its target Cellular tumor antigen p53 (Homo sapiens) (UniProt P04637). Briefly: ATG_p53_CIS: Attagene CIS-FACTORIAL HepG2 Assay for human p53 Transcription Factor (AID 2282994; active = hit-call score of the fitted dose curve at least 0.9, where 1 is the maximum; inactive = score below 0.9). Particulars: HepG2 p53 cis-element reporter, Attagene mRNA; actives raise or lower the signal. The procedure, abridged: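 Endogenous p53 activity read in transiently transfected HepG2 from a cis-element-driven reporter transcript after 24 h exposure. RNA reverse-transcribed, PCR-amplified, fluorescently labelled and sized by capillary electrophoresis; gain or loss fitted against DMSO baseline.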

Experiment [5] deals with human Retinoic Acid Receptor beta (RARb), RARB (gene 5915) (UniProt P10826). Briefly: ATG_RARb_TRANS: Attagene TRANS-FACTORIAL HepG2 Assay for human Retinoic Acid Receptor beta (AID 2283004). The procedure, abridged: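 Fluorescent capillary-electrophoresis detection of GAL4-UAS reporter mRNA defines the endpoint, with induction over DMSO-treated wells scored as activity. Transiently transfected human hepatoma HepG2 cells expressing exogenous NR–Gal4 proteins are exposed to test chemicals for 24 h.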
human Retinoic Acid Receptor beta (RARb), RARB (gene 5915), sequence (P10826 whole entry, looked up, the tested form may be a part): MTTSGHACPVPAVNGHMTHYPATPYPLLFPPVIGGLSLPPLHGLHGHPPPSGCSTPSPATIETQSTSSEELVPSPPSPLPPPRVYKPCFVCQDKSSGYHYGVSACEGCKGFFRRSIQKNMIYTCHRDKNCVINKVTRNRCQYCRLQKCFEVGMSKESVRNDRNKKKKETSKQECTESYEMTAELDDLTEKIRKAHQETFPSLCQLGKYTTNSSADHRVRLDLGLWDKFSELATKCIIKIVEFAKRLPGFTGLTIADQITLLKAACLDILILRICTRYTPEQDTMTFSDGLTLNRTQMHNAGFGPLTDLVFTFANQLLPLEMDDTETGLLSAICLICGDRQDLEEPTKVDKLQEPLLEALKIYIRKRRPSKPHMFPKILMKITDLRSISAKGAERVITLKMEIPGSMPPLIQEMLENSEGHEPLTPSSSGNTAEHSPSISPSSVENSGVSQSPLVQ

Experiment [6] concerns the target Retinoic acid receptor alpha (Homo sapiens) (UniProt P10276). The experiment in a line: ATG_RARa_TRANS: Attagene TRANS-FACTORIAL HepG2 Assay for human Retinoic Acid Receptor alpha (RARa) (AID 2283005). The procedure, abridged:
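HepG2 transiently transfected with multiplex GAL4-UAS reporter units including a human RARa–GAL4 chimera; 24 h compound exposure. Reporter mRNA quantified by RT-PCR, 6-FAM labeling and capillary electrophoresis; gain of signal versus DMSO.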

The target of experiment [7] is Peroxisome proliferator-activated receptor gamma (Homo sapiens) (UniProt P37231). Briefly: ATG_PPARg_TRANS: Attagene TRANS-FACTORIAL HepG2 Assay for human Peroxisome Proliferator-activated Receptor-gamma (PPARg) (AID 2283007). The procedure, abridged:
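Liver-derived HepG2 cells expressing an exogenous NR-Gal4 chimera alongside GAL4-UAS reporter genes; 24 h exposure. Fluorescence of reporter RT-PCR products, separated by capillary electrophoresis, gives mRNA induction relative to DMSO.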

For experiment [8], the target named is Nuclear receptor subfamily 1 group I member 2 (Homo sapiens) (UniProt O75469). The experiment in a line: ATG_PXR_TRANS: Attagene TRANS-FACTORIAL HepG2 Assay for human Pregnane X Receptor (PXR) (AID 2283008). In a few lines: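 Transactivation by exogenous PXR–GAL4 fusion measured as reporter transcript induction after 24 h compound treatment of transfected human HepG2 cells. Read-out via RT-PCR and capillary electrophoresis of labelled fragments, fitted upward relative to DMSO.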
Nuclear receptor subfamily 1 group I member 2 (Homo sapiens), sequence (O75469 whole entry, looked up, the tested form may be a part): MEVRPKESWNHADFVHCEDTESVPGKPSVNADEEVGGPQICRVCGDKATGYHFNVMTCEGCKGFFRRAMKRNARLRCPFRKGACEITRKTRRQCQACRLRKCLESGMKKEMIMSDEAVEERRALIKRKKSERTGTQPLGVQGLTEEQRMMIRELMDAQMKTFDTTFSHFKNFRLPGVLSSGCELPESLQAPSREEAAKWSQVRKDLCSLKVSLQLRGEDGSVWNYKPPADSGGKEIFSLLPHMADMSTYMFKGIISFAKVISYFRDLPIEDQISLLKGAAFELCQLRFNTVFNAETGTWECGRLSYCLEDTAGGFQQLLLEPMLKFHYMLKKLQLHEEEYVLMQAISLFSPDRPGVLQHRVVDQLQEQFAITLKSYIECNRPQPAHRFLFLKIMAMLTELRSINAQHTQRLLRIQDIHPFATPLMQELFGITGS

In experiment [9] the target is human Retinoic Acid Receptor gamma (RARg), RARG (gene 5916) (UniProt P13631). The experiment in a line: ATG_RARg_TRANS: Attagene TRANS-FACTORIAL HepG2 Assay for human Retinoic Acid Receptor gamma (RARg) (AID 2283009). In a few lines: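 Readout: reporter transcript levels via RT-PCR, 6-FAM primer-extension labelling, HpaI digestion and capillary electrophoresis. Cells: HepG2 carrying transfected RARg-GAL4 chimera plus UAS reporter set. Dosing 24 h; DMSO negative control.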
human Retinoic Acid Receptor gamma (RARg), RARG (gene 5916), sequence (P13631 whole entry, looked up, the tested form may be a part): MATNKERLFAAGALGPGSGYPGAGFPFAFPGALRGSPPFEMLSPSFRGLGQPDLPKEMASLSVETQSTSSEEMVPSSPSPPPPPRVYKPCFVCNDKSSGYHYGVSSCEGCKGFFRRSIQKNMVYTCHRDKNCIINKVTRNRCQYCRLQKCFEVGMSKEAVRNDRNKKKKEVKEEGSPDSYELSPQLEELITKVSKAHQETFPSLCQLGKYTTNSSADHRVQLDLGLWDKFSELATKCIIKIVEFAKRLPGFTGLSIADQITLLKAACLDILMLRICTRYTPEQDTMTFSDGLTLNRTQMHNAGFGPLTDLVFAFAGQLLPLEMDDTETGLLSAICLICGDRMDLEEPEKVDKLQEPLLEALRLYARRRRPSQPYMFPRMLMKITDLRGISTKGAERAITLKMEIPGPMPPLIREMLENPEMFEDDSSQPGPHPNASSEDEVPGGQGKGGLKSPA

Experiment [10] has as its target human Peroxisome Proliferator-activated Receptor delta (PPARd), PPARD (gene 5467) (UniProt Q03181). The experiment in a line: ATG_PPARd_TRANS: Attagene TRANS-FACTORIAL HepG2 Assay for human Peroxisome Proliferator-activated Receptor delta (PPARd) (AID 2283002). In a few lines:
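HepG2 cells transiently transfected with GAL4-UAS multiplexed reporter units driven by exogenous chimeric NR-GAL4 proteins; 24 h compound exposure. Reporter mRNA measured by RT-PCR, 6-FAM primer extension, HpaI digestion and capillary electrophoresis; gain of signal fitted relative to DMSO.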

Experiment [11] addresses Retinoic acid receptor RXR-alpha (Homo sapiens) (UniProt P19793). Briefly: ATG_RXRa_TRANS: Attagene TRANS-FACTORIAL HepG2 Assay for human Retinoid X Receptor alpha (RXRa) (AID 2283012). The procedure, abridged: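 Read-out: fluorescent reporter-transcript fragments quantified by capillary electrophoresis after RT-PCR. Transiently transfected HepG2 cells carrying GAL4-UAS reporters and NR-GAL4 chimeras were exposed to chemical for 24 h; activity scored as increase over DMSO.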

Experiment [12] deals with human RAR-related Orphan Receptor beta (RORb), RORB (gene 6096) (UniProt Q92753). Briefly: ATG_RORb_TRANS: Attagene TRANS-FACTORIAL HepG2 Assay for human RAR-related Orphan Receptor beta (RORb) (AID 2283010). In a few lines:
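HepG2, transient MRTU transfection (GAL4-UAS reporters, exogenous NR-Gal4 chimeras); 24 h compound exposure; total RNA → RT-PCR → 6-FAM primer extension → HpaI digest → CE fluorescence. Positive direction vs DMSO baseline.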

The target in experiment [13] is human RAR-related Orphan Receptor gamma (RORg), RORC (gene 6097) (UniProt P51449). Briefly: ATG_RORg_TRANS: Attagene TRANS-FACTORIAL HepG2 Assay for human RAR-related Orphan Receptor gamma (RORg) (AID 2283011). The procedure, abridged:
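Chimeric RORg-Gal4 transactivation in transfected HepG2; 24 h exposure; RT-PCR/capillary electrophoresis readout of reporter mRNA, DMSO baseline.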

Experiment [14] has as its target human Peroxisome Proliferator-activated Receptor alpha (PPARa), PPARA (gene 5465) (UniProt Q07869). Briefly: ATG_PPARa_TRANS: Attagene TRANS-FACTORIAL HepG2 Assay for human Peroxisome Proliferator-activated Receptor alpha (PPARa) (AID 2283001).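 Also: potency for gain of reporter signal over DMSO so agonist or activator.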 In a few lines:
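Transient HepG2 transfection, GAL4-UAS reporters, NR-Gal4 chimeras; 24 h compound exposure. Readout: reporter transcripts by RT-PCR, 6-FAM primer extension, HpaI digest, capillary electrophoresis. Positive direction vs DMSO baseline.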

A short description of experiment [15]: BSK_3C_TissueFactor: BioMAP Diversity Plus: 3C Assay for Tissue Factor Biomarker Activity (AID 2282997; active = hit-call score of the fitted dose curve at least 0.9, where 1 is the maximum; inactive = score below 0.9). The conditions noted are these: BioMAP 3C HUVEC, tissue factor biomarker readout; actives raise or lower the signal. The procedure, abridged:
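In this endothelial system, HUVEC are treated for 24 h and Tissue Factor is assessed by ELISA, normalised to DMSO.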

The nature of experiment [16]: BSK_3C_uPAR: BioMAP Diversity Plus: 3C Assay for Urokinase-type plasminogen activator receptor (uPAR) Biomarker Activity (AID 2282998; active = hit-call score of the fitted dose curve at least 0.9, where 1 is the maximum; inactive = score below 0.9). The conditions noted are these: BioMAP 3C HUVEC, uPAR biomarker ELISA; actives raise or lower the signal. The procedure, abridged: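 Cell-surface uPAR on HUVEC (3C system) read by ELISA at 24 h post-treatment, with DMSO as baseline and fitting in both directions. Parallel cultures stained with SRB to flag overt cytotoxicity.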

A short description of experiment [17]: BSK_3C_VCAM1: BioMAP Diversity Plus: 3C Assay for Vascular cell adhesion molecule 1 (VCAM1) Biomarker Activity (AID 2282999; active = hit-call score of the fitted dose curve at least 0.9, where 1 is the maximum; inactive = score below 0.9). Particulars: BioMAP 3C HUVEC, VCAM1 ELISA, cytokine-stimulated; actives raise or lower the signal. The procedure, abridged:
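HUVEC primary cells, 24 h compound exposure; VCAM-1 by ELISA; gain/loss of signal fitted bidirectionally vs DMSO baseline.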
A general note: An ELISA detects its analyte on a solid surface through an enzyme-linked reagent.

Experiment [18] can be described thus: BSK_4H_Eotaxin3: BioMAP Diversity Plus: 4H Assay for Eotaxin 3 Biomarker Activity (AID 2283000; active = hit-call score of the fitted dose curve at least 0.9, where 1 is the maximum; inactive = score below 0.9;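 also: CCL26 protein level quantified by ELISA in parallel with SRB cytotoxicity check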). Particulars: primary human endothelial cells (HUVEC); actives raise or lower the signal. In a few lines: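 ELISA quantitation of CCL26 (Eotaxin-3) protein from chemically dosed human vascular endothelial cells at 24 h; increases and decreases both scored relative to DMSO-treated baseline.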

Read-out in experiment [19]: Intercellular Adhesion Molecule 1 (ICAM1), ICAM1 (gene 3383)
Briefly: BSK_3C_ICAM1: BioMAP Diversity Plus: 3C Assay for Intercellular Adhesion Molecule 1 (ICAM1) Biomarker Activity (AID 2283003; active = hit-call score of the fitted dose curve at least 0.9, where 1 is the maximum; inactive = score below 0.9). Particulars: primary human endothelial cells (HUVEC); actives raise or lower the signal. In a few lines: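 ELISA read-out of ICAM-1; HUVEC (primary human), 3C system, 24 h post-dosing; bidirectional fit vs DMSO baseline.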

Experiment [20] in a line: BSK_3C_Proliferation: Cell Proliferation Assessment in the BioMAP Diversity Plus: 3C Assay (AID 2283006; active = hit-call score of the fitted dose curve at least 0.9, where 1 is the maximum; inactive = score below 0.9). Particulars: primary human endothelial cells (HUVEC). The procedure, abridged: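 HUVEC, sub-confluent; 48 h chemical exposure; 10% TCA fix, 0.1% SRB stain, A560 total protein. Gain or loss of signal fitted both directions vs DMSO control.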

human Peroxisome Proliferator-activated Receptor delta (PPARd), PPARD (gene 5467), sequence (Q03181 whole entry, looked up, the tested form may be a part): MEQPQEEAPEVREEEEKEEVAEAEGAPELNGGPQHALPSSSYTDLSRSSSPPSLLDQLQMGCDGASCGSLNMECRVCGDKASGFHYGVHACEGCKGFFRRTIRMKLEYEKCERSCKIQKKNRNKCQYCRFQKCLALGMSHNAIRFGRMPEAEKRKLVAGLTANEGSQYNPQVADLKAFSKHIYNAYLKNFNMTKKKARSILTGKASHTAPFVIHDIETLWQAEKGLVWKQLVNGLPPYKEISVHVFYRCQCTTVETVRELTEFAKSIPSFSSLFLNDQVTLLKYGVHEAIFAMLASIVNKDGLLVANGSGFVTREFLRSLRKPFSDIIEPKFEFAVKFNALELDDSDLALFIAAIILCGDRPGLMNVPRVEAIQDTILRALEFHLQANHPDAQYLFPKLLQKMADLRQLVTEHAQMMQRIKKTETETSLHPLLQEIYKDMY
human RAR-related Orphan Receptor gamma (RORg), RORC (gene 6097), sequence (P51449 whole entry, looked up, the tested form may be a part): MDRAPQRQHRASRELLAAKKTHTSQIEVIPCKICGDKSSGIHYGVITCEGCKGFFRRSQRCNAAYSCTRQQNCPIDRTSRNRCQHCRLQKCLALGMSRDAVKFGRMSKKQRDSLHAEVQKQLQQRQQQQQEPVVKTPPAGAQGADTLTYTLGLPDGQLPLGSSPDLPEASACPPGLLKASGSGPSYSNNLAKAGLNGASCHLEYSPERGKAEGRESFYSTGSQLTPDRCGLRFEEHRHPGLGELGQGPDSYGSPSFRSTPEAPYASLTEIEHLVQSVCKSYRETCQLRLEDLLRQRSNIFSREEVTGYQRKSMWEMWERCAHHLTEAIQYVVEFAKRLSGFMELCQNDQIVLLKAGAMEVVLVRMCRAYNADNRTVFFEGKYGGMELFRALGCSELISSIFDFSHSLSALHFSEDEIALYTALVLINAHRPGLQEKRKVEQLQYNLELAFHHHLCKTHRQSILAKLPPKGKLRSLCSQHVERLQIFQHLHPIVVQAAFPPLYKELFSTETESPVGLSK
Peroxisome proliferator-activated receptor gamma (Homo sapiens), sequence (P37231 whole entry, looked up, the tested form may be a part): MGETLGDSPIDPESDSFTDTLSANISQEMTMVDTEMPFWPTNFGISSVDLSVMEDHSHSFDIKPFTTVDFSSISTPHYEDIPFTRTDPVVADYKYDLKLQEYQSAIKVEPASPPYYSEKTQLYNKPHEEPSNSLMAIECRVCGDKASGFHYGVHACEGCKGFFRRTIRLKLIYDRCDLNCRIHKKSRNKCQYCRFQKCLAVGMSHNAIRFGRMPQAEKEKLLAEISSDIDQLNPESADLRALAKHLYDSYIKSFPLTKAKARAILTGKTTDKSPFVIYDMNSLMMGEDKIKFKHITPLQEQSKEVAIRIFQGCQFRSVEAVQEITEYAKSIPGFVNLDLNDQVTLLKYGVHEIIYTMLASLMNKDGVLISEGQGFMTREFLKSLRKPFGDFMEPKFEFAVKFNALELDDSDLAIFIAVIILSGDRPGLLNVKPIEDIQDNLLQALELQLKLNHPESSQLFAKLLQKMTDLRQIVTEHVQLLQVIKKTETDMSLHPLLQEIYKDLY
Retinoic acid receptor RXR-alpha (Homo sapiens), sequence (P19793 whole entry, looked up, the tested form may be a part): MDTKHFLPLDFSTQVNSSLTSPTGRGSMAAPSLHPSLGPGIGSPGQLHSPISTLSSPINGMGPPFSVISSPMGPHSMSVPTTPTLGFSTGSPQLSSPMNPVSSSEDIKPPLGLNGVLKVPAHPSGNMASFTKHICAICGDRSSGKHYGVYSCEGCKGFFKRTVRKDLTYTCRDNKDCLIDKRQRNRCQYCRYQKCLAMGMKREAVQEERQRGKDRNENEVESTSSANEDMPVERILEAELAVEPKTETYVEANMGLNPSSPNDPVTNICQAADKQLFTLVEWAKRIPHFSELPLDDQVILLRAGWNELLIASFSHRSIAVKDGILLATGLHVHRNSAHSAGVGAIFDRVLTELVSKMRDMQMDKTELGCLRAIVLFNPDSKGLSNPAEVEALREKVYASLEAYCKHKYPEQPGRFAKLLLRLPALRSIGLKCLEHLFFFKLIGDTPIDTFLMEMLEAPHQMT
Cellular tumor antigen p53 (Homo sapiens), sequence (P04637 whole entry, looked up): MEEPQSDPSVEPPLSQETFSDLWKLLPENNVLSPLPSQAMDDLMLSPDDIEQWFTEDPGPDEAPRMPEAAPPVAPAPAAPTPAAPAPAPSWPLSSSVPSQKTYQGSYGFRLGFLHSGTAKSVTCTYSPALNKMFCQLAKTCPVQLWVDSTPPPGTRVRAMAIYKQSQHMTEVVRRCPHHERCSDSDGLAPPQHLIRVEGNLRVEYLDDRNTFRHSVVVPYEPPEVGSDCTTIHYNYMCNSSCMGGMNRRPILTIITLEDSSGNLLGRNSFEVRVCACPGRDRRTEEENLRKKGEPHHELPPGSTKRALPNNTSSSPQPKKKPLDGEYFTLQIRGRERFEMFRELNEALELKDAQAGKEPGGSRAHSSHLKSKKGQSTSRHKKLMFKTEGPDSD
Retinoic acid receptor alpha (Homo sapiens), sequence (P10276 whole entry, looked up, the tested form may be a part): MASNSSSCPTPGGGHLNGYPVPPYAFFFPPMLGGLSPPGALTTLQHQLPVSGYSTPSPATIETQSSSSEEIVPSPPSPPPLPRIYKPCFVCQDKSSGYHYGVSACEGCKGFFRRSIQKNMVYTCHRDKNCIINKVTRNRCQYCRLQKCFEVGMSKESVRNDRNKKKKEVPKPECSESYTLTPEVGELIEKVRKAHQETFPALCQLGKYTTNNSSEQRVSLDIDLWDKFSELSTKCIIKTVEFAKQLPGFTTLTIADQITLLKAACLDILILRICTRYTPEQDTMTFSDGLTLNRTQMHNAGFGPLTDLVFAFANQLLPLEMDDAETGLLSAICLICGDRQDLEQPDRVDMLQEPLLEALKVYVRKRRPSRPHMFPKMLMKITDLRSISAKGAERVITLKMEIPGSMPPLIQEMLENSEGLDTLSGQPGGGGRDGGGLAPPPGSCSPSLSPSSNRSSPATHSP
human Peroxisome Proliferator-activated Receptor alpha (PPARa), PPARA (gene 5465), sequence (Q07869 whole entry, looked up, the tested form may be a part): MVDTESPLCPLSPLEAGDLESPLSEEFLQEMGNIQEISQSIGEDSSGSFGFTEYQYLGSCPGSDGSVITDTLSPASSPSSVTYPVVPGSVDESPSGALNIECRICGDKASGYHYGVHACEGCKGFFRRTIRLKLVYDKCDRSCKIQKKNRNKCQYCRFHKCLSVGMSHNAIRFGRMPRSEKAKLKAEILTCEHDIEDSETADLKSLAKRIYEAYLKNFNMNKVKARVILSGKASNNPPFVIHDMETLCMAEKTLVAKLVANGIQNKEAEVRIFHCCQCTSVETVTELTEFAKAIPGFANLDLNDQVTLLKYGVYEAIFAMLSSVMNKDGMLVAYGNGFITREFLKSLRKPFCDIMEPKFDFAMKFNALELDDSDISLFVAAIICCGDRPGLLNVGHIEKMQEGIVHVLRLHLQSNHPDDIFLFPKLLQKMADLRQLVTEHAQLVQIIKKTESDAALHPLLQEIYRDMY

As a reminder, the AC50 is the concentration giving half of the maximal activity seen. In the case of `CC(C)[C@@H](Nc1ccc(C(F)(F)F)cc1Cl)C(=O)OC(C#N)c1cccc(Oc2ccccc2)c1` (some centres undefined), the outcome in [1], in experiment [3], in experiment [4], in [5], in experiment [6] and in experiment [9] was inactive. Further, the AC50 in [2] was 17.1 µM (active); in [7], 5.11 µM (active); in [8] it was 0.51 µM (active).

Consider `CCOP(=S)(OCC)O/N=C(\C#N)c1ccccc1`, for which the call in [1], in experiment [3], in experiment [4], in [10] and in experiment [11] was inactive. For the same compound, the AC50 is 27.7 µM (active) in experiment [2], 10.6 µM (active) in [7] and 1.54 µM (active) in experiment [8].

Turning to `C=C(C)[C@@H]1CC=C(C=O)CC1`, the call in experiment [1], in [3], in [4] and in experiment [10] was inactive. Further, the figures for the AC50 in experiment [2], in [7] and in experiment [8] were 80.5 µM (active), 22.5 µM (active) and 11 µM (active), respectively.

Take `CC(=O)C(F)(F)C(F)(F)F`: the compound was called inactive in [1], in experiment [2], in experiment [3], in experiment [4], in experiment [10] and in experiment [7]. Moreover, the compound was called inactive in experiment [8] and in experiment [11].

On to `O=[N+]([O-])c1cc([As](=O)(O)O)ccc1O`, for which the compound was called inactive in experiment [1], in experiment [2], in experiment [3], in experiment [4], in experiment [10] and in experiment [8].

For the compound `C[C@H]1C(=O)O[C@@H]2CCN3CC=C(COC(=O)[C@](C)(O)[C@]1(C)O)[C@H]23`, the result in experiment [1], in experiment [2], in experiment [3], in experiment [4], in experiment [10] and in [5] was inactive. For the same compound, the outcome in [7] and in [8] was inactive.

For `CC(F)(F)CC(F)(F)F`, the call in experiment [1], in experiment [2], in [3], in experiment [4], in experiment [10] and in [7] was inactive. Moreover, the outcome in [8], in experiment [9] and in experiment [11] was inactive.

As for `CCCCOC(C)=O`, the compound was called inactive in experiment [1], in [2], in experiment [3], in experiment [4], in experiment [10] and in experiment [6]. Besides, the result in experiment [7], in experiment [8], in experiment [9], in experiment [12], in experiment [13] and in [11] was inactive.

Take `Cc1cc(SCc2sc(-c3ccc(C(F)(F)F)c(F)c3)nc2C)ccc1OCC(=O)O`: the call in experiment [1] and in [11] was inactive. The AC50 in experiment [3] was 15.6 µM (active); in experiment [4] it was 47.1 µM (active); in experiment [14], 0.201 µM (active); in experiment [7], 0.887 µM (active); in experiment [8], 2.05 µM (active).

As to `COc1nn(C(=O)NS(=O)(=O)c2ccccc2OC(F)(F)F)c(=O)n1C`, the call in experiment [1], in experiment [2], in [3], in experiment [10], in experiment [5] and in [7] was inactive. Further, the result in experiment [8] and in experiment [11] was inactive.

`Clc1cccc(Cl)c1`: the compound was called inactive in experiment [1], in experiment [2], in experiment [3], in experiment [15], in [16] and in [17]. Further, the result in experiment [18], in [10], in experiment [19], in experiment [5], in experiment [20] and in experiment [13] was inactive.
